Source: PubChem
In the library only some 6.9% were active in any assay of this set; here they are far more common.
IL-1B inflam inh: qHTS for Inhibitors of Inflammasome Signaling: IL-1-beta AlphaLISA Primary Screen; THP-1 LPS/ATP IL-1B secretion, AlphaLISA, 16 h; active compounds read low; activity change, % at 57.5 µM; hit rate 4.7% among 360,000; AID 743279, 2014; in the data active means activity change below about -50%; inconclusive means mostly about -30% to -49%; further: on the % scale 0 is the no-effect control and ±100 the full control effect
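THP-1 cells pretreated 1 hr with compounds (up to 57.5 uM final), then stimulated with LPS (250 ng/mL final) plus ATP (1.25 mM final); secreted IL-1B measured by AlphaLISA after 16 hr, decreased signal indicating inhibition.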
SW480 rereplic: A quantitative high throughput screen for small molecules that induce DNA re-replication in SW480 colon adenocarcinoma cells; hit rate 1.8% among 340,000; Potency, µM (top dose mostly 46.1 µM), without a hit: at the highest dose re-replication activation, most hits filed as activators; AID 624297, 2012; SW480 DNA re-replication, Hoechst DNA content imaging, 48 h; further: potency means the concentration at half of the fitted maximal effect; % of control where 0% means no effect; nearly all actives have a fitted effect of over 55% in size
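DNA re-replication was detected as more nuclei of elevated Hoechst intensity after 48 hr exposure to compound (23 nL pinned per well of 250 cells).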
Vif-APOBEC3G blk: qHTS for Inhibitors of Vif-A3G Interactions: qHTS; HeLa A3G-eYFP + Vif (tagged APOBEC3G with the HIV-1 protein that degrades it), YFP fluorescence, overnight; Potency, µM (top dose mostly 46.1 µM), without a hit: top-dose activity, negative = active, actives largely listed as inhibitors; hit rate 0.076% among 410,000; AID 602310, 2012; further: potency means the concentration at half of the fitted maximal effect; on the % scale 0 is the no-effect control and ±100 the full control effect; nearly all actives have a fitted effect of over 60% in size
Target sequence (Q9HC16 whole entry, looked up): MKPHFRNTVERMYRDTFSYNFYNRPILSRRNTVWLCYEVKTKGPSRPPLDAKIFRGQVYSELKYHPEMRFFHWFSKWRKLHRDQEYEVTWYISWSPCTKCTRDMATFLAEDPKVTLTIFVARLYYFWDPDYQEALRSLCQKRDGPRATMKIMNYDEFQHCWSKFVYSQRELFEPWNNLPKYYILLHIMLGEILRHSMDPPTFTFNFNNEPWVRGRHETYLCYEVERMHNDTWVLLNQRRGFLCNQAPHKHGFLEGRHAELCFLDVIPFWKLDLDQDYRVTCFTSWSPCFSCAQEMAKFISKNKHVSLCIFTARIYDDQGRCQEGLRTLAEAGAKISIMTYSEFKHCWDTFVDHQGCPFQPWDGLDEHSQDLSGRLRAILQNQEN
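Read-out is eYFP fluorescence (Ex 488/Em 500-530) from Vif-expressing HeLa A3G-eYFP cells; more signal means A3G escaped Vif-mediated degradation. Cells plated overnight, compound pinned in, incubated overnight at 37 deg C.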
Vif-A3F inh: qHTS for Inhibitors of Vif-A3F Interactions: qHTS. HeLa A3F-eYFP + Vif (tagged APOBEC3F with the HIV-1 protein that degrades it), YFP fluorescence increase. Potency, µM (series often up to 46.1 µM), inactives show at the top dose activity, negative = active. hit rate 0.2% among 390,000; further: potency means the concentration at half of the fitted maximal effect; % of control where 0% means no effect; nearly all actives have a fitted effect of over 65% in size
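Fluorescence increase (Ex 488/Em 500-530) after overnight compound treatment at 37 deg C flags inhibition of Vif-driven A3F-eYFP loss in stable HeLa A3F-eYFP/Vif cells seeded overnight beforehand.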
Giardia kill: Small Molecules that selectively kill Giardia lamblia: qHTS; hit rate 0.15% among 340,000; activity change, % at 7.66 µM, hits read low; Giardia lamblia trophozoite viability; in the data active means activity change below about -80%; inconclusive means between about -30% and that limit;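 further: parasites exposed to compound for two days anaerobically before the ATP read; on the % scale 0 is the no-effect control and ±100 the full control effect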
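Media and compound were dispensed first, then trophozoites at 100 cells/well; plates sat 48 hrs at 37 deg C without oxygen before ATP luminescence reagent was added and read after 15-30 min at room temperature.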
MCF10A rerep: A quantitative high throughput screen for small molecules that induce DNA re-replication in MCF 10a normal breast cells; Potency, µM (doses to about 46.1 µM), for the others: at the highest dose activity, positive = re-replication, usual class: activators; MCF 10A DNA re-replication, Hoechst nuclear intensity, 48 h; hit rate 2.9% among 350,000; AID 624296, 2012; further: potency means the concentration at half of the fitted maximal effect; % of control where 0% means no effect; nearly all actives have a fitted effect of over 50% in size
The depositor's hits bear a star; ? = inconclusive; / = no result given. Unless noted, the call rests on the fitted dose curve; in most records, active means well fitted curve in the direction sought with a large enough effect; inconclusive means small, poorly fitted or top-dose-only effect, or another doubt; inactive means no such curve, though single readings can be large; an effect the other way counts as inactive or inconclusive.

SMILES	IL-1B inflam inh	SW480 rereplic	Vif-APOBEC3G blk	Vif-A3F inh	Giardia kill	MCF10A rerep
O=Cc1cc2c3c(c1)CCCN3CCC2	/	/	-0.7%	/	/	/
CCCS(=O)(=O)N1CCC(N2CCN(Cc3ccc(F)cc3)C(=O)C2=O)CC1	/	/	0.3%	0.6%	/	/
COc1ccccc1[C@@]1(C)ON(c2ccccc2C(F)(F)F)C1=O	-94.3*	?	-21.8%	-0.6%	27.9	?
Oc1cc(-c2ccccc2)c2ccccc2c1	-112.9*	21.2%	-10.2%	-0.5%	-6.7	?
COc1ccc(CCn2c(=N)c(C(=O)NCC3CCCO3)cc3c(=O)n4cccc(C)c4nc32)cc1 (centres undefined)	-4.8	5.8µM*	-12.0%	-17.5%	22.9	2.91µM*
COc1cc(/C=C2\SC(=N)N(c3ccc(F)cc3)C2=O)ccc1O	1.9	?	?	?	-28.6	18.4µM*
CC(=O)N1CCCC1c1nc2ccccc2n1Cc1ccccc1C (centres undefined)	/	/	9.8%	-2.6%	/	/
COc1ccccc1C1CC(c2ccco2)=NN1c1ccccc1 (centres undefined)	?	?	-5.2%	-0.9%	7.6	?
CCC(=O)NCCCCCCNC(=O)CC	-2.0	-11.6%	-5.3%	0.8%	9.4	-8.9%
C/C(=N\Nc1nc(C)cc(-c2ccccc2)n1)c1ccccc1	3.0	?	-2.9%	?	2.6	0.6%
O=C(Nc1ccc(Br)cn1)c1cccc2ccccc12	-9.1	3.26µM*	?	-5.9%	-1.3	4.11µM*
Cc1nn(Cc2ccccc2Cl)c(C)c1C(=O)NCCN1C(=O)S/C(=C\c2ccccc2)C1=O	-16.8	-6.8%	-4.4%	0.6%	12.3	16.4µM*
CC(C)CC(COCc1cccc(Cl)c1)N1CCN(C(=O)c2cccc(C(F)(F)F)c2)CCC1=O (centres undefined)	-15.7	?	5.7%	2.6%	8.7	9.5%
CCCCC[C@H]1CN(CCCC)C(=O)[C@@H]1CC(=O)NCc1ccc(OC)cc1	-20.5	-13.2%	-3.0%	-0.5%	15.7	8.2%
O=[N+]([O-])c1cc(-c2nc(-c3ccccc3)no2)ccc1NCCc1ccccc1	/	/	1.1%	-2.8%	/	/
O=C(Cn1c(=O)n(Cc2ccco2)c(=O)c2sc3ccccc3c21)Nc1ccccc1C(F)(F)F	/	/	-0.4%	?	/	/
O=C(Nc1ccc([N+](=O)[O-])cc1)NN1CCCCCC1	-99.0*	-0.6%	-0.8%	-5.7%	-3.1	3.1%
CCc1ccccc1NC(=O)CN1C(=O)CCc2cc(S(=O)(=O)N3CCCCC3)ccc21	/	/	3.2%	-1.2%	/	/
COc1ccc(NC(=O)CSC2=Nc3ccccc3C3=NC(CCC(=O)NCc4ccco4)C(=O)N23)cc1 (centres undefined)	/	/	-6.2%	-3.7%	/	/
COC(=O)[C@@]1(Cc2ccc(F)cc2)[C@H]2c3cc(C(=O)N4CCCC4)n(Cc4ccc(C)c(F)c4F)c3C[C@H]2CN1C(=O)c1ccccc1	0.0	/	/	/	/	/
CCN(CC)C(=O)c1c(-c2ccccc2)c(-c2ccccc2)nn(CC)c1=O	/	/	1.8%	5.0%	/	/
CC1CCc2c(sc3nc(-c4cc5ccccc5oc4=O)nc(Cl)c23)C1 (centres undefined)	/	/	-1.8%	-6.5%	/	/
CCc1nnc(NC(=O)c2oc3cc(C)c(C)cc3c2C)s1	-0.4	0.517µM*	-0.7%	2.9%	-6.1	5.2%
O=C(Nc1cc(Sc2ccccn2)cc([N+](=O)[O-])c1)c1ccc([N+](=O)[O-])cc1	-75.7*	29.3%	-11.1%	-9.0%	45.6	?
CCc1ccc(S(=O)(=O)N(C(=O)c2ccncc2)c2ccc(OC(=O)c3ccncc3)cc2)cc1	-61.4*	-0.6%	1.1%	1.1%	-17.8	9.2%
